Most compounds without a hit are left out; they make up all but 3.4% or so of the library.
TEAD-YAP block = TEAD-YAP interaction inhibition; HEK-TIYL cells, TEAD-Gal4/YAP UAS-luciferase luminescence; inhibition, % at 9.12 µM; actives 1.4% (n = 640,000); AID 1259422; in the data active means inhibition above about 32%;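 further: 0% = median of test compound wells and 100% = reference inhibitor wells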
GPR151 activ = human GPR151 activation | PathHunter beta-arrestin GPR151 cells, luminescence | activation, % at 11.2 µM | actives 1% (n = 650,000); in the data active means activation above about 4.9%;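 further: 0% = median of compound wells and 100% = cells with positive control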
FBW7 act = activators of human E3 ligase FBW7; actives 0.13% (n = 650,000); normalized activity (activation), % at 26.1 µM; Q969H0; AlphaScreen FBW7–phospho-cyclin E peptide binding, activator screen; in the data active means normalized activity above about 1.9%;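 further: purified mutant Fbw7 with reduced substrate affinity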
MITF primary = human MITF inhibition, primary screen; O75030; AlphaScreen MITF homodimerization, bead proximity signal; inhibition, % at 2.6 µM; actives 0.91% (n = 650,000); AID 1259374; in the data active means inhibition above about 50%;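 further: 0% = vehicle wells with protein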
Active calls of the source: *.

Screening C=CCN1C(=O)/C(=C\c2cc(C)n(-c3ccccc3F)c2C)C(C(=O)OC)=C1C returned TEAD-YAP block 35.8*, GPR151 activ -0.6, FBW7 act 0.1 and MITF primary 0.7.
c1ccc(-n2cnc3c(NCCN4CCOCC4)nc(Nc4ncccn4)nc32)cc1 was read as TEAD-YAP block -3.1, GPR151 activ 0.2, FBW7 act -0.1 and MITF primary -1.3.
Screening C/C(=N\NC(N)=S)c1ccc([N+](=O)[O-])cc1 returned TEAD-YAP block 35.9*, GPR151 activ -0.1, FBW7 act -0.1 and MITF primary -3.2.
CC(=O)c1ccc(/C=C/c2nc3ccccc3n2C)o1 was read as TEAD-YAP block 52.7*, GPR151 activ -5.5, FBW7 act 0.0 and MITF primary -2.0.
For CC(C)n1cnc2c(NCc3nc4ccccc4[nH]3)nc(Nc3ccc4ncccc4c3)nc21 the results were TEAD-YAP block 40.5*, GPR151 activ -1.5, FBW7 act -0.1 and MITF primary 12.9.
`COc1ccc(-c2cc(C(F)(F)F)n3nc(C(=O)N4CCC(C)CC4)cc3n2)cc1` gave TEAD-YAP block -10.9, GPR151 activ 1.0, FBW7 act 0.1 and MITF primary 10.7.
For COc1ccccc1NC(=O)C1=C(C)NC(SCC(=O)c2ccc(F)cc2)=C(C#N)C1c1ccco1 (centres undefined) the results were TEAD-YAP block -16.2, GPR151 activ -1.2, FBW7 act 0.7 and MITF primary 3.4.
`COc1ccc(N2CCN(Cc3cc(OC)c(O)c([N+](=O)[O-])c3)CC2)cc1` gave TEAD-YAP block -8.8, GPR151 activ 0.1, FBW7 act -0.2 and MITF primary 72.2*.
O=C(N/N=C/c1ccc2c3c(cccc13)CC2)C1COc2ccccc2O1 (centres undefined) was read as TEAD-YAP block 48.9*, GPR151 activ -1.1, FBW7 act 0.0 and MITF primary -23.3.
`NC1=NN=C(c2ccc3c(c2)OCCO3)CS1` gave TEAD-YAP block -13.1, GPR151 activ -0.1, FBW7 act 0.4 and MITF primary 1.3.
For CC(C)COC(=O)c1ccc(NC(=O)COc2ccc(Br)cc2)cc1 the results were TEAD-YAP block 35.4*, GPR151 activ 1.3, FBW7 act 0.0 and MITF primary 0.3.
For Nc1c2ccccc2nc2ccccc12 the results were TEAD-YAP block 74.5*, GPR151 activ -0.4, FBW7 act 0.6 and MITF primary 21.1.
Screening O=S(=O)(Nc1cccc2cccnc12)c1ccc2ccccc2c1 returned TEAD-YAP block 16.5, GPR151 activ -0.1, FBW7 act -0.5 and MITF primary 12.8.
`CSc1ccc(C=C2C(=O)c3ccccc3C2=O)cc1` gave TEAD-YAP block 6.2, GPR151 activ 0.2, FBW7 act -0.1 and MITF primary -0.2.
COc1ccc(S(=O)(=O)N2c3ccccc3CC2C)cc1 (centres undefined) was read as TEAD-YAP block 47.5*, GPR151 activ 1.6, FBW7 act -0.2 and MITF primary -0.4.
For O=C(Cn1cnc2c(cnn2CCO)c1=O)N1CCc2ccccc21 the results were TEAD-YAP block 3.3, GPR151 activ 0.4, FBW7 act 0.6 and MITF primary 13.8.
Screening O=C(c1cc(-c2cccc(O)c2)on1)N1CCOCC1 returned TEAD-YAP block 64.7*, GPR151 activ -4.9, FBW7 act 0.1 and MITF primary 14.8.
`c1cncc(-c2[nH]ncc2-c2ccnc3ccccc23)c1` gave TEAD-YAP block -1.9, GPR151 activ -0.7, FBW7 act 0.0 and MITF primary 2.3.
CCCCn1c(SCc2cccc([N+](=O)[O-])c2)nc2ccsc2c1=O was read as TEAD-YAP block 1.9, GPR151 activ 1.4, FBW7 act 0.1 and MITF primary -15.1.
CCN1/C(=C/c2ccc3cc(C)ccc3[n+]2CC)Sc2ccc(O)cc21 was read as TEAD-YAP block 86.8*, GPR151 activ 0.7, FBW7 act -1.4 and MITF primary 30.6.
`CCN=C1SC(CC(=O)Nc2cccc(OC)c2)C(=O)N1CC` (centres undefined) gave TEAD-YAP block -1.9, GPR151 activ -0.6, FBW7 act 0.8 and MITF primary 23.6.
For CCOc1ccc(-c2cc(C(=O)N/N=C/c3ccccc3O)[nH]n2)cc1 the results were TEAD-YAP block 50.5*, GPR151 activ 1.7, FBW7 act 0.1 and MITF primary -0.1.
CCC(C)(C)c1ccc(OCCCC[n+]2cccc(C)c2)c(C(C)(C)CC)c1 was read as TEAD-YAP block 85.0*, GPR151 activ 2.0, FBW7 act 0.1 and MITF primary -21.9.
CCOCc1cc(CN2CCCCC2)c(O)c2ncccc12 was read as TEAD-YAP block 27.0, GPR151 activ -1.3, FBW7 act -1.2 and MITF primary 103.2*.
